Screening data from PubChem.
Pf Dd2 inh – blocks in vitro growth of P. falciparum Dd2. P. falciparum Dd2 growth, SYBR Green, 72 h. Potency, µM (doses to about 28.9 µM), for the others: at the top dose activity, negative = inhibition, actives largely listed as inhibitors. 120,000 compounds, 4.3% hits. AID 1347417; active = well fitted inhibition curve with a large enough effect;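 note: plate controls were DMSO vehicle for no effect and reference drug for full effect; nearly all actives have a fitted effect of over 65% in size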
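Infected erythrocytes (Dd2, 0.3% parasitemia, 2.5% hematocrit final) are added to compound in RPMI-1640/Albumax II medium, grown 72 h at 37C in low oxygen, then lysed with saponin/Triton-X containing SYBR Green and read by fluorescence.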
Starred values were filed as active, the others as inactive; i = inactive; [ ] = another dose, or the depositor's remark. The full list was thinned out, with hits kept by preference. Potency is the fitted concentration of half-maximal effect.

SMILES	Pf Dd2 inh
CCc1nc(-c2c3n(c(=O)n(CC(=O)NCc4ccc(F)cc4)c2=O)CCCC3)no1	-15.3%
COc1cccc(NC(=O)N2CCCC3(C2)Nc2cccnc2NC3=NC2CCCC2)c1 (stereo unspecified)	-1.3%[5.79 µM]
CCOC(=O)N1CCc2c(sc3c2c(=O)n(-c2ccc(Cl)cc2)c(=O)n3CC(=O)c2ccc(F)cc2)C1	i
O=C(Cn1c(-c2cccs2)cc2ccccc21)NCCCN1CCN(c2cccc(Cl)c2)CC1	11.2µM*
CCC(=O)N1CCc2cc(Br)cc(S(=O)(=O)CCC(=O)Nc3cccc(Cl)c3)c21	7.08µM*
C[C@@]1(O)CCN(C(=O)c2ccc(N3CCCC3=O)cc2)C[C@@H]1O	17.1%
O=C(CCNC(=O)c1cnccn1)NC1CCCc2c1[nH]c1ccc(F)cc21 (stereo unspecified)	-9.1%
Cc1cccc(NC(=O)CSc2nc(-c3cccc(C)c3)nc3c2Cc2c(CO)cnc(C)c2O3)c1	8.91µM*
O=C1NCCCN1C1CCN(Cc2ccccc2OC(F)(F)F)CC1	-11.7%[44.1 µM]
O=C(Cn1nc2n(c1=O)CCN(Cc1cccc(Cl)c1)C2=O)NC1CCCC1	i
COc1ccc(CN2C(=O)[C@@H]3C[C@@H](CN3Cc3ccc(S(C)(=O)=O)cc3)Oc3ccccc32)cc1	i
Cn1nccc1CN1CCC2(CNc3ccccc3[S+](=O)([O-])N2)C1 (stereo unspecified)	i
COc1ccc(-c2cnc(Nc3cccc(N[S+](C)(=O)[O-])c3)c3c2CCO3)cn1	i
CC(C)C1CN(C(=O)CN(C)C2CCNCC2)CCC(=O)N1CC1CC1 (stereo unspecified)	3.0%
O=C(NC1CCCC1)N1CC(Oc2cccc(-c3nc(-c4ccccc4)no3)c2)C1	i[5.79 µM]
CCOc1ccccc1N1CC(c2nc3ccccc3n2Cc2c(C)cc(C)cc2C)CC1=O (stereo unspecified)	28.5%
O=C1C2=C(Nc3ccccc3SC2c2ccc(Cl)c(Cl)c2)c2ccccc21 (stereo unspecified)	3.55µM*
CCc1ccccc1S(=O)(=O)N1CCC(n2cnnc2CC)CC1	10.5%
CCOC(=O)c1c(S(=O)(=O)N2CCCC(C(=O)Nc3cc(C)ccc3OC)C2)c(C)n(C)c1C (stereo unspecified)	29.4%
Cc1cc(C(=O)NCC(=O)N2CCCCCCNC(=O)CC2c2ccccc2)n(C)n1 (stereo unspecified)	7.7%
CCOc1ccccc1CN1CCC2(CCN(C(=O)Cc3ccc(F)cc3)CC2)Oc2ccccc21	8.91µM*
CC(C)(C)C(=O)Nc1nc2c(s1)C[C@@H]1[C@](C)(CO)[C@H](O)CC[C@@]1(C)[C@@H]2CC(=O)NC1CC1	i
Cc1ccc(C(=O)c2cn(Cc3ccccc3F)c3cc4c(cc3c2=O)OCCO4)cc1	-10.3%
CCC(CC)C(=O)N1CCC2(CC1)CC(N(Cc1ccc(F)cc1)C1CC1)CCO2 (stereo unspecified)	-12.6%
O=C(c1ccccn1)N1CCC2(CC1)CC(N(Cc1ccccc1)C1CC1)CCO2 (stereo unspecified)	-6.1%
SMILES	Pf Dd2 inh
COC(=O)CCNC(=O)C1c2ccccc2C(=O)N(CC(C)C)C12CCCCC2 (stereo unspecified)	-15.8%
CCN(CC)C(=O)C(C)[C@@H]1CC[C@@]2(C)CC[C@H](NC(=O)CC(C)(C)C)[C@@H](C)[C@@H]2[C@H]1O (stereo partly specified)	i
CC(=O)N1CCc2c(sc3c2c(=O)n(Cc2ccccc2)c(=O)n3Cc2ccccc2F)C1	i
O=C(c1ccc(CC2CCCNC2)cc1)N1CCc2nc[nH]c2C1 (stereo unspecified)	5.0%
Cc1cnc(C2CCN(C(=O)NC(C)C)C2)n1C(C)C (stereo unspecified)	17.1%
CC1(C(=O)NCc2ccncc2)CCCc2cnc(NCc3ccccc3)nc21 (stereo unspecified)	i
CCNC(=O)N1CCCN(S(=O)(=O)c2ccccc2)CCC(=O)NCC1	0.2%
COCCOCC1(CNCC2CC2)C[C@@H](O)[C@@H](O)C1 (stereo partly specified)	39.5%[44.1 µM]
Cc1ccc(C)c(N2CCN(Cc3csc(C)c3C)CC2)c1	i
CCc1cccc(OCC(=O)c2ccc3c(c2)N(CCCC(=O)NCC2CC2)C(=O)CO3)c1	i
CCCSC1=NC2(CCN(C(=O)NC3CCCCC3)CC2)N=C1c1ccccc1	i
O=C(NCCc1cccs1)c1noc(-c2ccc(F)cc2)n1	-7.8%
c1cnc2c(c1)ncn2C1CCCC1	-7.2%[44.1 µM]
Cc1ccccc1Nc1c(-c2cccs2)nc2cccc(C)n12	-1.9%
CCN(CC)CCNC(=O)C1CCCN(c2nnc(C)c3c(C)n(-c4ccc(Cl)cc4)nc23)C1 (stereo unspecified)	11.2µM*
CCN(CC)c1ccc(C2C(C(N)=O)=C(C)Nc3ncnn32)cc1 (stereo unspecified)	33.3%
CN(Cc1ccc(-c2ccccc2)cc1)C(=O)c1ccc(C(F)(F)F)cc1	0.1%
COc1cc(C)ccc1OCCSc1nc2ccc(NC(=O)c3ccco3)cc2s1	4.47µM*
CCOc1ccc(C2c3c(-c4ccc(C)cc4)n[nH]c3C(=O)N2c2ccc(Cl)cc2)cc1 (stereo unspecified)	10µM*
COc1cc2c(cc1OC)C(C[C@H]1CN(S(=O)(=O)c3ccccc3)CC[C@H]1CC(=O)O)=NCC2	i
COc1ccc(-n2nc(C(=O)NCCc3ccc(OC)c(OC)c3)c3c4ccccc4n(C)c3c2=O)cc1	3.16µM*
CCN(C(=O)CSc1nc(-c2ccccc2)no1)c1ccccc1	3.16µM*
